A selection: hits, their analogues and other compounds. The true share with any hit is near 3.5%.
Platelet DG rel: inhibitors of platelet dense granule secretion, primary screen, cell-based, MLPCN, human platelets. human platelet-rich plasma, SFLLRN dense granule ATP release, luminescence. inhibition, %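 (compounds screened at 7.5 µM in platelet-rich plasma)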. 0.22% of 300,000 active. AID 1663, 2009;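 active means mean replicate score, as percent of positive control, at or above 50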
TROY signal inh: inhibitors of TROY-driven NF-kB signaling, primary screen, Q293 LMP1-TROYcd cells, NF-kB luciferase, uHTS | Q293 LMP1-TROYcd NF-kB luciferase reporter, 4 h | inhibition, % at 10 µM | 0.98% of 360,000 active | AID 1347056, 2019;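 active means compounds whose plate-normalised and pattern-corrected inhibition of the luciferase reporter signal at the single screening dose is 50% or more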
PPC-1+TRAIL kill: compounds killing PPC-1 cancer cells with TRAIL present, primary screen, TRAIL potentiator project, ATPLite luminescence, uHTS. PPC-1 cells + TRAIL, ATPLite viability luminescence. cell killing (% activity), % at 4 µM or 5 µM. 0.41% of 220,000 active. AID 1443, 2008;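 active means cell killing above 50% in the first pass at 4 µM, then a duplicate retest at 5 µM averaging 50% or more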;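 further: plate controls were cells with TRAIL plus DMSO for no effect and medium-only wells lacking cells for full effect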
C8 TRAIL sens: viability loss with TRAIL in NB7+C8 cells, primary screen, TRAIL sensitizer project, cell-based, ATPlite luminescence | 1% of 360,000 active | inhibition (viability loss, TRAIL sensitization), % at 10 µM;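 active means compounds causing at least 50% loss of cell viability in the single-dose screen, relative to plate controls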
HSP90 inh: HSP90 inhibitors, primary screen, cell lysate, luminescence | Heat shock protein HSP 90 (rabbit reticulocyte lysate; luciferase refolding) | Rabbit reticulocyte lysate, luciferase refolding luminescence, 3 h | inhibition, % at 5.6 µM | 0.91% of 290,000 active;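 active means inhibition above the screen-wide mean plus 3 SD, computed separately per campaign, cut at about 16% in these data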;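 further: 0% = DMSO wells and 100% = 60 µM geldanamycin wells; inhibitors lower the luminescence because luciferase stays unfolded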
TWEAK Fn14 block: inhibitors of TWEAK-Fn14 signaling, primary screen, luciferase reporter cells, uHTS; TWEAK-stimulated Fn14 reporter cells, luciferase luminescence, 8 h; AID 1159606, 2016; inhibition, % at 10 µM; 2% of 360,000 active; in the data active means inhibition above about 50%
HSP90 confirm: HSP90 inhibitors, confirmation, cell lysate, luminescence | inhibition, % at 5.9 µM | shares compounds with HSP90 inh | 64% of 2,300 active | AID 1846, 2009 | rabbit reticulocyte lysate, luciferase refolding luminescence, 3 h; in the data active means inhibition above about 18%;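 further: 0% = vehicle wells and 100% = reference inhibitor wells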
luciferase ctr: firefly luciferase inhibitors, HSP90 counter-screen, confirmation, artefact control for HSP90 inhibitor project, biochemical, luminescence, triplicate; inhibition, % at 5.9 µM; AID 1847, 2009; purified native firefly luciferase; shares compounds with HSP90 inh; 48% of 2,300 active;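 active means inhibition above the mean inhibition of all tested sample wells plus 3 SD, cut at about 10% in these data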;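 further: 0% = DMSO with luciferase and 100% = wells lacking luciferase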
Target sequence (P08659 whole entry, looked up): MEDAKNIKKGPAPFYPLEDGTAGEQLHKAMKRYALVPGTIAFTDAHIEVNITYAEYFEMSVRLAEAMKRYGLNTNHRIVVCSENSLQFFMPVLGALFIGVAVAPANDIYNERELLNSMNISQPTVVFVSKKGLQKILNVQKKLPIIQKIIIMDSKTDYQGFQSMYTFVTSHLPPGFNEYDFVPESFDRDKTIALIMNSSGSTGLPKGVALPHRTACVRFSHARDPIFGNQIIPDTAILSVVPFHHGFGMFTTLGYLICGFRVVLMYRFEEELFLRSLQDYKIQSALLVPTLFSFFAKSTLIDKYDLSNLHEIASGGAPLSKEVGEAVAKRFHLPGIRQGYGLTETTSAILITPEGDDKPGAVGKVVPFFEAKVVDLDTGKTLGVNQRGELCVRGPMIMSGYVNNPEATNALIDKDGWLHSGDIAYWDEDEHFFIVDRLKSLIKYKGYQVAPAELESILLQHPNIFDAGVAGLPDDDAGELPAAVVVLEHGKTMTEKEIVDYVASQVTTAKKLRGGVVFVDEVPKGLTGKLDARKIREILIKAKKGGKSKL
Active calls of the source: *; x = no result shown.

SMILES	Platelet DG rel	TROY signal inh	PPC-1+TRAIL kill	C8 TRAIL sens	HSP90 inh	TWEAK Fn14 block	HSP90 confirm	luciferase ctr
CC(=N\NC(=O)c1ccccc1)/C(=N/O)C(=O)Nc1ccccc1	-1.1	-7.4	x	4.3	72.7*	-7.0	-1.0	-5.5
CC(NC(=O)CSc1nnc(-c2cccnc2)n1N)c1ccccc1 (stereo not drawn)	8.8	8.2	-1.9	-16.5	18.3*	8.6	-0.3	-6.8
CC(=O)N1c2ccc(S(=O)(=O)N3CCC(C(=O)Nc4cccc(Cl)c4)CC3)cc2CC1C (stereo not drawn)	-15.1	19.2	x	23.1	-2.4	17.6	x	x
O=C(O)CCC(=O)Nc1nnc(C(F)(F)F)s1	x	0.0	5.4	-2.8	2.0	-1.3	x	x
COC(=O)c1ccc(N=NNc2ccccc2)cc1	2.0	-75.5	7.2	39.4	28.4*	-13.2	46.8*	-11.5
CC(C)(OC(=O)c1ccc(F)cc1)c1cc2ccccc2c(=O)o1	x	-1.9	x	4.7	x	0.3	x	x
CN=c1scc(-c2ccccc2F)n1/N=C/c1ccc(O)c(O)c1O	77.0*	91.9*	46.9	83.5*	22.1*	98.7*	92.4*	89.0*
COc1ccc(N(/N=C2\Sc3ccccc3C2=O)C(C)=O)cc1	-0.2	9.4	4.7	6.8	19.6*	1.8	73.1*	-18.9
CCN(CC)S(=O)(=O)c1cccc(NC(=O)C(=O)c2c(-c3ccccc3)cc3ccccn23)c1	3.2	19.1	3.3	1.8	8.1	38.7	x	x
c1coc(CNc2nc(-c3cccs3)cs2)c1	-1.5	-25.9	11.8	-8.0	17.6*	24.5	7.4	-26.0
Cc1cc(C(=O)CSc2nn(-c3ccccc3)c(=S)s2)c(C)n1Cc1ccco1	-1.1	3.2	10.3	-7.1	0.9	18.7	x	x
CC(C)c1ccc(NC(=O)Nc2nnc([C@H]3C[C@H](O)[C@@H](CO)O3)s2)cc1	x	-13.2	x	11.1	x	-4.2	x	x
C[C@@H]1CN([C@H](C)CO)C(=O)CCCn2cc(nn2)CO[C@H]1CN(C)C(=O)Nc1cccc2ccccc12	x	29.2	x	-5.6	x	7.5	x	x
CCc1c(C)[nH]c(C(=O)OCc2ccccc2)c1C	-15.5	-99.1	5.7	2.3	24.3*	-25.3	-2.3	-13.1
COc1nc(C)ccc1-c1noc(-c2ccco2)n1	-0.5	-6.9	21.6	22.6	18.6*	42.1	32.7*	24.3*
CCOc1ccc(CNc2ccc3c(c2)ncn3C(C)(C)C)cc1	5.1	-41.1	x	-5.5	0.9	-7.4	x	x
O=C(NC1=C(Nc2ccc(Cl)cc2)C(=O)c2ccccc2C1=O)c1ccccc1	1.1	21.4	20.6	13.7	-0.4	26.9	x	x
CCOc1ccc(OCc2cccc(C(=O)N3CCOCC3)c2)cc1	-1.2	-83.1	42.8	65.2*	61.0*	12.2	70.0*	73.1*
O=C(Nc1nc2ccccc2[nH]1)c1ccccc1OC(F)F	38.8	27.5	x	68.8*	30.0*	63.8*	55.1*	44.9*
O=C(Cn1cnc2ccccc2c1=O)NCCCN1CCCC1=O	x	-0.4	x	-0.8	x	10.1	x	x
Cc1cccc(S(=O)(=O)NNC(=O)Cc2cccn2C)c1	0.5	-6.6	24.8	-4.6	-1.4	12.6	x	x
CCOC(=O)Cc1csc(N/N=C/c2ccccc2)n1	1.3	-31.8	20.0	6.8	7.1	-3.4	x	x
CCOC(=O)c1c(NC(=O)C(NCCN(C)C)c2ccccc2)sc2c1CCCC2 (stereo not drawn)	-14.1	-28.8	x	28.9	23.2*	-22.9	5.8	-3.1
CCOC(=O)CSc1ccc(-c2nc3cc(C)c(C)cc3[nH]2)cn1	0.6	3.1	37.3	46.6	1.5	41.7	x	x
C=CCOc1ccccc1CNc1ccc2c(c1)OCCO2	9.0	85.0*	39.0	58.7*	66.6*	90.7*	73.4*	69.5*
SMILES	Platelet DG rel	TROY signal inh	PPC-1+TRAIL kill	C8 TRAIL sens	HSP90 inh	TWEAK Fn14 block	HSP90 confirm	luciferase ctr
COc1cc2cc(C(=O)N3CCOCC3)cc(-c3ccc(C)cc3)c2cc1OC	-2.8	-12.9	x	-17.6	50.1*	-28.2	5.0	1.3
COc1ccc2oc(C(=O)OC/C(O)=C(\C#N)c3nc4ccccc4[nH]3)c(C)c2c1	13.1	-12.8	4.9	5.9	3.4	-18.6	x	x
Nc1ccccc1SSc1ccccc1N	-6.2	16.7	1.9	-0.8	10.7	10.5	35.7*	8.3
Cc1cc2ccccc2c(=O)n1CC(=O)NCC(=O)N(C)C1CCCCC1	-6.3	9.0	-0.7	-7.6	28.0*	12.1	-6.7	-9.9
CCOc1nc(Nc2ccc(OC)cc2)nc(OCC)n1	-3.3	-10.8	4.0	14.5	1.5	4.5	x	x
COc1ccccc1C(=O)C1CCCN(C(=O)C2=CC(=O)CC(C)(C)O2)C1 (stereo not drawn)	5.8	-8.8	x	2.8	-1.2	-0.4	x	x
CC(=O)/C(N=Nc1ccc2c(c1)OCCO2)=C(\C)O	13.7	27.0	4.6	6.3	25.4*	77.4*	44.5*	55.5*
COc1ccc(Cn2c(=O)cc(N)n(-c3ccccc3C)c2=O)cc1	8.8	0.0	22.4	4.9	2.2	11.8	x	x
CC(C)(C)c1cc(NC(=O)c2ccco2)no1	36.6	2.4	x	43.2	19.1*	35.3	31.1*	12.4*
CCOc1ccc(OCc2cccc(C(=O)N/N=C/c3cccnc3)c2)cc1	14.2	-25.7	41.2	44.6	31.1*	-17.3	23.2*	-4.0
CC1(C(=O)NCc2ccccc2Br)CCN1C(=O)Cc1ccc(-c2ccccc2)cc1 (stereo not drawn)	x	16.8	x	6.1	x	10.0	x	x
Cc1ccc2c(c1)N(CC(=O)Nc1ccccc1F)C(=O)CO2	-3.2	-5.8	x	7.5	21.7*	-27.9	-3.0	-7.1
Cc1c(CC(=O)NCCCCCC(=O)O)c(=O)oc2cc3c(cc12)CCC(C)(C)O3	2.2	-4.5	x	33.0	3.2	38.4	x	x
Cc1ccc(NC(=S)Nc2cccc3ccccc23)cc1F	19.4	34.0	x	14.0	19.4*	46.9	29.5*	-11.3
O=C(NCC1CCCN1S(=O)(=O)c1cccs1)C(=O)Nc1ccccc1Cl (stereo not drawn)	1.7	-14.1	x	10.9	x	-16.1	x	x
CN(C)c1ccc(/C=N/NC(=O)c2ccccn2)cc1	22.1	31.3	27.8	65.9*	23.8*	-13.9	62.2*	47.2*
Cc1cc(/C=C(\C#N)C(=O)N2CCOCC2)c(C)n1C1CCCC1	-12.9	73.7*	27.8	39.4	37.3*	73.7*	51.6*	47.9*
CC(C)c1ccc(C(=O)NC2=NCCS2)cc1	-1.3	-24.8	46.4	69.8*	17.6*	40.8	42.3*	38.1*
